Values without a mark were called inactive. The rule behind the calls is not given here.
Target: Pantothenate synthetase (Mycobacterium tuberculosis (strain ATCC 25618 / H37Rv)) (UniProt P9WIL5)
Experiment: Coupled enzyme confirmation of inhibitors against recombinant Mtb PanC (AID 375);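 note: 0% = full reaction with vehicle and 100% = no enzyme background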
Details: coupled enzyme assay; at 10 µM, active compounds read high

Chain of Pantothenate synthetase (Mycobacterium tuberculosis (strain ATCC 25618 / H37Rv)) (P9WIL5 whole entry, looked up): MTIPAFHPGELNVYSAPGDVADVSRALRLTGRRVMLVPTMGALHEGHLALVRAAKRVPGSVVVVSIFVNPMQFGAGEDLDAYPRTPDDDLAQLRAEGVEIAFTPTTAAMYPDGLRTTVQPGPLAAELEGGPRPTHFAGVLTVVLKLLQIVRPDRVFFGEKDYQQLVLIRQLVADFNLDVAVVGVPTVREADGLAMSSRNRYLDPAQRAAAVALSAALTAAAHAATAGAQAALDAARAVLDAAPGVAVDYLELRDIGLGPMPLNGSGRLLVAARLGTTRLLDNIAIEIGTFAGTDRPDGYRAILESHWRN

SMILES | inhibition [%]
COc1cc(C2N3CC4(C)CN2CC(C)(C3)C4)ccc1O (stereo unspecified) | 0
O=C(CCNNC(=O)c1ccncc1)NCc1ccccc1 | 0
CCOC(=O)N1CCC(N2C(=O)c3ccccc3C2Nc2ccccc2C)CC1 (stereo unspecified) | 4
CCOC(=O)Cn1c(=O)c(-c2ccccc2N)nc2ccccc21 | 3
Cc1cc(NC(=O)Cn2cnc3c2c(=O)n(C)c(=O)n3C)n(-c2ccccc2)n1 | 0
COC(=O)c1ccc(C2C(C#N)=C(N)Oc3cc(C)n(C)c(=O)c32)cc1 (stereo unspecified) | 0

— PubChem BioAssay
